Screens: PubChem BioAssay, National Center for Advancing Translational Sciences (NCATS)
Vaccinia Venus – qHTS for Stage-Specific Inhibitors of Vaccinia Orthopoxvirus: Venus Reporter Primary qHTS; Vaccinia virus Venus reporter expression, fluorescence; Potency, µM (highest dose often 36.5 µM), actives largely listed as inhibitors; hit rate 0.46% among 330,000; calls by dose curve; tested in A549 cells; also: nearly all actives have a fitted effect of over 30% in size
Giardia FBPA inh – qHTS Assay for Inhibitors of Fructose-1,6-bisphosphate Aldolase from Giardia Lamblia; A8B2U2; purified Giardia FBPA; Potency, µM (highest dose often 59.6 µM), usual class: inhibitors; hit rate 0.71% among 290,000; AID 2451, 2010; also: nearly all actives have a fitted effect of over 55% in size
Target sequence (A8B2U2 whole entry, looked up): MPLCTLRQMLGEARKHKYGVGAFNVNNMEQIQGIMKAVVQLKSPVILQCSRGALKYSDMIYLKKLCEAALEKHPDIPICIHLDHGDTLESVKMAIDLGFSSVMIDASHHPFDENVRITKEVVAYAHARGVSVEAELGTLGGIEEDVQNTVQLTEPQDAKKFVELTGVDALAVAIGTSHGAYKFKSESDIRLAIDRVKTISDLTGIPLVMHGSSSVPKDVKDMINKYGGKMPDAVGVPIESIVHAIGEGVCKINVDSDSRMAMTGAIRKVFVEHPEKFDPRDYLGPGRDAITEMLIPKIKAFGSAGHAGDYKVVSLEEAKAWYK
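40 nM FBPA preincubated 10 min at RT with compound (up to 57.5 uM final), then substrate plus GAPDH/TPI/NAD/arsenate coupling and diaphorase/resazurin added. Fluorescence read after 20 min at RT, 525/598 nm.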
HCV inhibitor – qHTS Assay for Inhibitors of Hepatitis C Virus (HCV) | Potency, µM (titrated, usually from 41.8 µM), most hits filed as inhibitors | Huh7.5.1 HCVcc-Cre infection, luciferase reporter, 44 h | hit rate 3.4% among 340,000 | AID 651820, 2012
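Antiviral activity was scored by luciferase reporter output from cells infected with HCVcc-Cre (~0.5 moi) in presence of compound, 44 h infection period, cells seeded 1,000/well 4 h prior.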
Vaccinia mCherry – qHTS for Stage-Specific Inhibitors of Vaccinia Orthopoxvirus: mCherry Reporter Primary qHTS; AID 720579, 2013; Potency, µM (series often up to 36.5 µM), hits mostly inhibitors; hit rate 0.63% among 310,000; Vaccinia virus mCherry reporter infection, fluorescence; calls by dose curve; tested in A549 cells; also: nearly all actives have a fitted effect of over 35% in size
HCMV inh – qHTS Assay for inhibitors of the human cytomegalovirus (HCMV); HFF cells, HCMV-luciferase reporter, 72 h; hits give low values; activity change, negative = inhibition, % at 57.5 µM; hit rate 4.5% among 410,000; in the data active = activity change below about -60%; inconclusive = no clear call, values can overlap the other calls; inactive = above about -39%
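Compounds were evaluated in HFFs infected with an HCMV luciferase reporter virus (MOI 1 PFU/cell). Luciferase in lysates collected 72 h post infection served as the replication measure.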
FMDV inh – High Throughput Screening for Foot and Mouth Disease Virus Antivirals; FMDV antiviral cell-based qHTS; Potency, µM (highest dose often 57.9 µM), actives largely listed as inhibitors; hit rate 1.2% among 410,000; AID 1159524, 2015; calls by dose curve; tested in HEK293T cells; also: read-out not given here; nearly all actives have a fitted effect of over 45% in size
Each line names hits and unclear results; the compound was inactive in the other large screens. This is a sample that favours compounds with a hit; in the whole collection about 7.5% have one here. Unless noted, calls follow the shape of the dose curve; as a rule, active = well fitted curve in the direction sought with a large enough effect; inconclusive = small, poorly fitted or top-dose-only effect, or another doubt; inactive = no such curve, though single readings can be large; an effect the other way counts as inactive or inconclusive.

O=C(NC(=S)Nc1ccccc1O)c1ccc(-c2ccc(Cl)cc2)o1	Vaccinia Venus inconclusive
S=C(Nc1ccc2c(c1)OCO2)Nc1ccc2c(c1)OCO2	HCMV inh inconclusive
Cc1noc(/C=C/N(C)C)c1S(=O)(=O)N1CCN(c2ccc(F)cc2)CC1	HCMV inh -62.1 (no result: Vaccinia Venus, Vaccinia mCherry)
C/C(=N\Nc1ccc2nncn2n1)c1ccco1	none
CCCOc1ccc(Nc2nc(SC)ncc2C(=O)OCC)cc1	none (no result: Giardia FBPA inh, HCV inhibitor)
COc1cccc(C(=O)Nc2ccc(N3CCN(C(=O)c4cccs4)CC3)cc2)c1	Vaccinia Venus inconclusive, HCV inhibitor inconclusive, Vaccinia mCherry inconclusive, FMDV inh 32µM
COc1ccc(Nc2nnc(SC(C(=O)Nc3cc(C)ccc3C)c3ccccc3)s2)cc1 (centres undefined)	HCV inhibitor inconclusive, HCMV inh -100
CC(=O)NC(c1ccc(F)c(F)c1)c1nc(-c2cccc(C(C)C)c2)cs1 (centres undefined)	none (no result: Giardia FBPA inh, HCV inhibitor)
COC(=O)C1=C(C)N(Cc2ccccc2C(F)(F)F)C(=NCc2cc(OC)c(OC)c(OC)c2)NC1c1ccc(Cl)cc1 (centres undefined)	none (no result: Vaccinia Venus, Giardia FBPA inh, HCV inhibitor, Vaccinia mCherry, FMDV inh)
COc1ccccc1C(=O)NC(=S)/C=C1/N(C)c2ccccc2C1(C)C	HCV inhibitor inconclusive, Vaccinia mCherry inconclusive, HCMV inh -92, FMDV inh inconclusive
CN(C)c1ccc(CC2C(=O)Nc3ccccc32)cc1 (centres undefined)	Giardia FBPA inh inconclusive, HCMV inh -63.3
O=C(O)c1cnn(-c2nc(-c3ccc(Br)cc3)cs2)c1C(F)(F)F	none (no result: Vaccinia Venus, Vaccinia mCherry)
Fc1ccc(Nc2nc(SCc3ccccc3F)nc3ccccc23)cc1	HCMV inh -85.7 (no result: Giardia FBPA inh, HCV inhibitor)
Cc1ccc(NC(=O)c2c(C(F)(F)F)nn(C)c2SCc2cccc(C(F)(F)F)c2)cc1C	HCV inhibitor inconclusive, HCMV inh -88 (no result: Vaccinia Venus, Vaccinia mCherry)
CCc1ccc(-c2cc3c(N4CCN(c5ccccc5)CC4)nccn3n2)cc1	none (no result: Giardia FBPA inh, HCV inhibitor)
COc1ccc(NC(=S)NC(NC(=O)c2cccc(C)c2)C(Cl)(Cl)Cl)c([N+](=O)[O-])c1 (centres undefined)	Vaccinia Venus inconclusive, HCV inhibitor inconclusive, Vaccinia mCherry inconclusive
Cc1nc(N2CCN(S(=O)(=O)c3ccc(Br)cc3)CC2)c2c(C)c(C)sc2n1	HCV inhibitor inconclusive, HCMV inh -62.8, FMDV inh inconclusive
C=CCNc1nc(-c2ccccn2)nnc1-c1ccccc1	Vaccinia Venus inconclusive, Giardia FBPA inh inconclusive, HCV inhibitor inconclusive, Vaccinia mCherry 28µM, HCMV inh -103
COc1ccc(NC(=O)c2cc(C)nn2-c2ccccc2)cc1	none
COc1ccc(-c2noc(N3CCC(C(=O)Nc4cc(OC)ccc4OC)CC3)n2)cc1	Vaccinia Venus inconclusive, HCV inhibitor inconclusive
O=C(COc1ccccc1[N+](=O)[O-])Nc1cccc(Cl)c1N1CCOCC1	Vaccinia Venus inconclusive, HCV inhibitor inconclusive, FMDV inh 39.8µM (no result: Giardia FBPA inh)
O=C(c1csnn1)N1CCC2(CCCN(Cc3ccccc3)C2)CC1	none (no result: Vaccinia Venus, HCV inhibitor, Vaccinia mCherry, HCMV inh)
Cc1cccc(NC(=O)c2c(Br)sc3c2CCCC3)c1	none (no result: Giardia FBPA inh, HCV inhibitor)
N#Cc1ccc(-c2nc3cc(Cl)ccc3c(=O)n2O)cc1	HCV inhibitor inconclusive, FMDV inh inconclusive (no result: Vaccinia Venus, Vaccinia mCherry)
CC(=O)Nc1sc(C)c(C)c1C(=O)OCC(=O)Nc1cccc(C)c1	HCV inhibitor inconclusive (no result: Vaccinia Venus, Giardia FBPA inh, Vaccinia mCherry)
Oc1ccc(NC(=S)N=Nc2c(O)[nH]c3ccc(Br)cc23)cc1	Vaccinia mCherry inconclusive, HCMV inh -91
O=[N+]([O-])c1ccc(S(=O)(=O)Nc2ccncc2)cc1	none
Cc1cc(C)cc(N(C(=O)CNC(=O)c2ccco2)C(C(=O)NC2CCCC2)c2ccncc2)c1 (centres undefined)	HCMV inh -67.4
Cn1c(-c2csc(-c3cccc(C(F)(F)F)c3)n2)n[nH]c1=S	HCMV inh -84
O=C(CO/N=C/c1ccccc1)N1c2ccccc2Oc2ccccc21	HCMV inh -99
O=C(NNC1=Nc2ccccc2SC1)c1ccccc1F	Vaccinia Venus inconclusive, HCV inhibitor 14µM, HCMV inh -86
COc1ccc(CN2CCOc3c(O)cc(-c4cc(C)c5ccc(F)cc5n4)cc3C2)c(O)c1	none (no result: Giardia FBPA inh, HCV inhibitor, HCMV inh)
CCOC(=O)c1c(NC(C)=O)c2c3c(sc2n1Cc1nc(-c2ccc(Cl)cc2)oc1C)CCCC3	HCMV inh inconclusive (no result: Giardia FBPA inh, HCV inhibitor)
C=CCNC(=O)c1cc([N+](=O)[O-])cc2c(=O)[nH]c(Nc3ccc(Cl)c(Cl)c3)nc12	none (no result: Vaccinia Venus, HCV inhibitor, Vaccinia mCherry, HCMV inh)
O=C1c2ccccc2C(=O)c2c1ccc(O)c2O	none
O=C(c1ccc2c(c1)CCO2)N1CC2ON=C(c3c(F)cccc3Cl)C2C1 (centres undefined)	none (no result: Vaccinia Venus, Giardia FBPA inh, HCV inhibitor, Vaccinia mCherry, FMDV inh)
CCOC(=O)[C@]12Cc3c(cc(OC)c(OC)c3OC)[C@H]1N(Cc1ccccc1)C(=O)c1cc(OC)ccc12	Vaccinia Venus inconclusive, Vaccinia mCherry inconclusive, HCMV inh -107, FMDV inh 18µM (no result: Giardia FBPA inh, HCV inhibitor)
CCc1ccccc1N1CC(c2nc3ccccc3n2CCOc2ccc(Cl)c(C)c2)CC1=O (centres undefined)	Vaccinia Venus inconclusive, HCMV inh -62, FMDV inh 28µM (no result: Giardia FBPA inh, HCV inhibitor)
COc1ccc(NC(C)=O)cc1S(=O)(=O)Nc1ccc2c(c1)OCCO2	none
O=S(Cc1ccc(Br)cc1)Cc1nnc(SCc2ccc(Br)cc2)n1-c1ccccc1 (centres undefined)	Vaccinia Venus inconclusive, HCV inhibitor 5µM, Vaccinia mCherry inconclusive, HCMV inh -80, FMDV inh 16µM
Cc1ccc(C)c(NC(=O)CC2Oc3ccccc3NC2=O)c1 (centres undefined)	none (no result: Vaccinia Venus, Vaccinia mCherry)
Cc1[nH]n(C2=NCCS2)c(=O)c1N=Nc1ccccc1	HCMV inh -61.4
COc1ccc(CCNc2nc(-c3sc(N)nc3C)cs2)cc1OC	FMDV inh 10µM (no result: Vaccinia mCherry)
Cc1cc(NC(c2ccc(Cl)cc2)c2ccc3cccnc3c2O)no1 (centres undefined)	Vaccinia Venus inconclusive, HCV inhibitor 2.5µM, HCMV inh -98 (no result: Vaccinia mCherry)
